The list is not random: actives were taken first. Their share in the collection is about 11%.
Pf growth 96h – Primary qHTS for delayed death inhibitors of the malarial parasite plastid, 96 hour incubation; P. falciparum luciferase reporter growth, 96 h; Potency, µM (top dose mostly 28.7 µM), actives largely listed as inhibitors; hit rate 6.9% among 320,000
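Two parasite generations (96 h, 37 C, 5% CO2) of compound exposure in infected erythrocytes (0.05% parasitemia, 2% hematocrit). Luciferase-reporter P. falciparum; decreased luminescence indicates inhibited growth, aimed at apicoplast-acting delayed death.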
NS1 function inh – qHTS Assay for Inhibitors of Influenza NS1 Protein Function. AID 2326, 2010. Potency, µM (titrated, usually from 46.1 µM). hit rate 0.4% among 270,000; calls by dose curve; also: actives are rising curves; nearly all actives have a fitted effect of over 50% in size
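S. cerevisiae expressing influenza A NS1, grown in glucose, washed, then diluted 1:100 into pH 6.0 -URA galactose medium with 23 nl compound. Growth recovery read as OD600; NS1-free strain serves as control.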
AMA1-RON2 inh – qHTS for Inhibitors of AMA1-RON; Towards Development of Antimalarial Drug Lead: Primary Screen; AlphaScreen AMA1-biotinylated RON2 peptide binding; Potency, µM (highest dose often 58.2 µM), usual class: inhibitors; hit rate 0.2% among 360,000; AID 720542, 2013; also: nearly all actives have a fitted effect of over 45% in size
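AMA1 (3D7) with his tag at 25 nM final met compounds first, then biotinylated RON2 peptide at 25 nM; detection used donor plus acceptor beads, 10 µg/mL apiece, read by AlphaScreen after 30 min at room temperature.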
Pf growth 48h – Primary qHTS for delayed death inhibitors of the malarial parasite plastid, 48 hour incubation | P. falciparum luciferase growth in erythrocytes, 48 h | Potency, µM (top dose mostly 28.7 µM), actives largely listed as inhibitors | hit rate 5.9% among 310,000 | AID 504832, 2011
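A one-generation exposure of luciferase-tagged malaria parasites in RPMI 1640/Albumax erythrocyte culture, 37 C and 5% CO2. Inhibition is inferred from decreased luminescence after adding detection reagent.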
Sm TGR inh – qHTS Assay for the Inhibitors of Schistosoma Mansoni Peroxiredoxins; Schistosoma mansoni thioredoxin glutathione reductase (TGR), Q962Y6; purified TGR, DTNB reduction, TNB absorbance 405 nm; Potency, µM (top dose mostly 114 µM), usual class: inhibitors; hit rate 3% among 360,000; AID 485364, 2010; also: nearly all actives have a fitted effect of over 60% in size
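Kinetic colorimetric format: TGR-catalysed, NADPH-driven DTNB reduction monitored via TNB absorbance. Enzyme dispensed at 20 nM; compound exposure 15 min at room temperature before reaction start.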
Each line names hits and unclear results; the compound was inactive in the other large screens; ! = not active in a repeat. Unless noted, calls follow the shape of the dose curve; as a rule, active = well fitted curve in the direction sought with a large enough effect; inconclusive = small, poorly fitted or top-dose-only effect, or another doubt; inactive = no such curve, though single readings can be large; an effect the other way counts as inactive or inconclusive.

O=C(Cn1c(=O)nc(-c2ccccc2)c2ccccc21)NCCc1ccc(Cl)cc1	none (no result: Pf growth 96h, NS1 function inh, AMA1-RON2 inh, Pf growth 48h)
Cc1ccc(C)c(S(=O)(=O)N2CCN(C(=O)c3ccccc3Cc3ccccc3)CC2)c1	Pf growth 96h inconclusive, Pf growth 48h 12µM (no result: NS1 function inh)
COc1ccc(C2Nc3ccccc3C(=O)N2c2ccccc2)cc1Cn1cc([N+](=O)[O-])cn1 (centres undefined)	Pf growth 96h 5.22µM, Pf growth 48h 13.1µM
COc1ccccc1Nc1nc(-c2cccnc2)cs1	none
CCC(C(=O)OC)(C(=O)OC)c1ccc([N+](=O)[O-])cc1	none (no result: NS1 function inh)
CCN(CC)c1ccc(N=Cc2ccccc2[N+](=O)[O-])cc1	AMA1-RON2 inh 18µM, Pf growth 48h 2.3µM, Sm TGR inh inconclusive
O=C1c2ccccc2CN1c1ccccc1	Pf growth 96h 4.15µM
COCCNc1nc2c(c(=O)n(C)c(=O)n2C)n1Cc1c(F)cccc1Cl	none (no result: Pf growth 96h, NS1 function inh, AMA1-RON2 inh, Pf growth 48h)
CCCN(Cc1nnc(-c2cccs2)o1)C(=O)c1cccc(S(=O)(=O)N2CCOCC2)c1	Pf growth 96h inconclusive, Pf growth 48h inconclusive (no result: NS1 function inh)
Cc1cc(-c2n[nH]c(=S)n2/N=C/C=C/c2ccco2)n[nH]1	Sm TGR inh 22µM
CCSc1ncc(Cl)c(C(=O)Nc2ccccc2)n1	Pf growth 96h 8.28µM
Cc1ccc(C(=O)Oc2oc(-c3ccco3)nc2C=Nc2ccccc2)cc1	Sm TGR inh 2.5µM (no result: AMA1-RON2 inh)
O=C(CN(c1cccc(Br)c1)S(=O)(=O)c1ccccc1)N1CCc2ccccc2C1	none (no result: Pf growth 96h, NS1 function inh, AMA1-RON2 inh, Pf growth 48h)
CCCn1cc(CN2CCC(Oc3ccc(C(=O)N4CCCC4)cc3)CC2)c(C)n1	Pf growth 96h 10µM
CCOCCCN1C(=O)C(O)=C(C(C)=O)C1c1cccs1 (centres undefined)	none (no result: Pf growth 96h, NS1 function inh, Pf growth 48h, Sm TGR inh)
O=C(O)CCc1ccc(-c2ccc(Br)cc2)n1CC(=O)O	Sm TGR inh inconclusive
CCCCCCCNC(=O)C1(CC2CC(c3ccc(Cl)cc3)=NO2)CCN(C(=O)Cc2ccc(F)cc2)CC1 (centres undefined)	Pf growth 96h 12µM
CCOC(=O)C1CCCN(C(c2ccccn2)c2c(C)[nH]c3ccccc23)C1 (centres undefined)	Pf growth 96h inconclusive, Sm TGR inh 0.316µM (no result: NS1 function inh)
N#Cc1ccc(-c2cccnc2)nc1SCc1ccc(Cl)cc1Cl	Pf growth 96h inconclusive, Pf growth 48h inconclusive
O=C1NC(=O)N(c2ccc(Cl)cc2)C(=O)/C1=C/c1coc2ccc(O)cc2c1=O	Sm TGR inh 1µM
COc1ccc(C(=O)N2CCc3cc(OC)c(OC)cc3C2c2ccc(OC)c(OC)c2)cc1OC (centres undefined)	Pf growth 96h 6.6µM, Pf growth 48h 13µM
Oc1ccccc1/C=N/NC(=S)NC1CC2CC1C1C=CCC21 (centres undefined)	Pf growth 96h 1.9µM, Pf growth 48h 3.3µM
CC1CCCC(C)N1C(=O)COC(=O)c1c[nH]c2ccccc12 (centres undefined)	none (no result: NS1 function inh)
CCCCN(C)CCCNC(=O)C1(O)c2ccccc2NC(=O)N1c1ccc(Cl)cc1 (centres undefined)	Pf growth 96h 4.1µM
CN1CCN(c2ccc([N+](=O)[O-])cc2NC(=O)c2ccccc2Cl)CC1	Pf growth 96h inconclusive, Pf growth 48h 12µM
CC(C)(C)c1ccc(C(=O)NCC(=O)OCc2ccc([N+](=O)[O-])cc2)cc1	Pf growth 96h 0.522µM
COc1cccc(CSc2nc3cc4c(cc3cc2C)OCCO4)c1	Pf growth 96h 5.9µM
CCOC(=O)c1c[nH][nH]c1=O	none
Cc1ccc(SCC(=O)Nc2ccc(C(=O)Nc3ccc(O)cc3)cc2)cc1	Pf growth 96h inconclusive (no result: Sm TGR inh)
CCN1C(=O)/C(=C2\SC(=S)N(CCCOC)C2=O)c2ccccc21	Pf growth 96h 10µM, Pf growth 48h inconclusive
COC(=O)CN1C(=O)[C@H]2[C@@H](c3ccc(C)o3)N3C(=O)CN(CC4CC4)C(=O)[C@@]3(Cc3ccccc3)[C@H]2C1=O	none
CCN1/C(=N\N)c2cccc3cccc1c23	Pf growth 96h inconclusive, AMA1-RON2 inh inconclusive, Sm TGR inh 22µM
Cc1ccc(-c2nnc3ccc(SCC(=O)N4CCCc5ccccc54)nn23)cc1	Pf growth 96h 10µM, Pf growth 48h inconclusive
O=S(=O)(Nc1cc(C(F)(F)F)ccc1N1CCOCC1)c1ccccc1	Pf growth 96h inconclusive, Pf growth 48h inconclusive
CCSc1ncc(Cl)c(C(=O)Nc2ccc(S(=O)(=O)N3CCC(C)CC3)cc2)n1	none (no result: Pf growth 96h, NS1 function inh, AMA1-RON2 inh, Pf growth 48h)
OCC(Cc1ccccc1)Nc1c2ccccc2nc2ccccc12 (centres undefined)	Pf growth 96h inconclusive, Pf growth 48h 2.6µM
Cc1nn(-c2ccccc2)c(N2CCCC2)c1/C=N/NC(=O)c1cc(-c2cccnc2)nc2ccccc12	Pf growth 96h inconclusive, Pf growth 48h 12µM
Cc1ccccc1NC(=O)c1ccc(CNS(=O)(=O)c2ccc3c(c2)C(C)(C)C(=O)N3C)cc1	none (no result: Pf growth 96h, NS1 function inh, AMA1-RON2 inh, Pf growth 48h)
O=C(NCc1ccc(F)cc1)Nc1nnc([C@H]2C[C@H](O)[C@@H](CO)O2)s1	none (no result: Pf growth 96h, NS1 function inh, Pf growth 48h, Sm TGR inh)
O=C1NN(c2ccccc2)C(=O)/C1=C/c1coc2ccccc2c1=O	Pf growth 96h inconclusive
CC(=O)NC12CC3CC(C1)CC(C(=O)N1CCN(S(=O)(=O)c4cccc(C(F)(F)F)c4)CC1)(C3)C2	Pf growth 96h inconclusive, Pf growth 48h 13.1µM (no result: NS1 function inh)
COc1ccc(-c2nn3c(-c4ccco4)nnc3s2)cc1OC	Pf growth 48h inconclusive, Sm TGR inh inconclusive
CCCCOCCCNC(=O)C1CCCCC1	Pf growth 96h 8.3µM
CC#CC[N+](C)(C)CCCCCCCCCC	Pf growth 96h inconclusive, Pf growth 48h 0.74µM
O=S(=O)(Nc1nc2ccccc2nc1NCC1CCCO1)c1cccc(Cl)c1 (centres undefined)	none
Cc1c(C(c2cccc([N+](=O)[O-])c2O)c2c(C)n(C)n(-c3ccccc3)c2=O)c(=O)n(-c2ccccc2)n1C	none
CCCn1c(=N)n(CCOc2ccc(OC)cc2)c2ccccc21	Pf growth 48h 14.7µM (no result: Pf growth 96h)
COc1cc(NC(=O)CCS(=O)(=O)c2nc(-c3cccs3)cc(C(F)(F)F)n2)cc(OC)c1OC	Pf growth 48h inconclusive, Sm TGR inh inconclusive (no result: NS1 function inh, AMA1-RON2 inh)
CCc1ccc(NC(=O)Cc2ccc(-n3cccc3)cc2)cc1	Pf growth 96h 2.1µM
Cc1ccccc1NC(=O)CC1SC(=O)N(c2ccccc2)C1=O (centres undefined)	NS1 function inh inconclusive, Sm TGR inh 5µM (no result: Pf growth 96h)
COc1cc(CN2CCN(Cc3ccco3)CC2)cc(OC)c1	Pf growth 96h 2.08µM
CCN(CC)S(=O)(=O)c1cc(NC(=O)C(C)Nc2ccccc2N2CCOCC2)ccc1C (centres undefined)	Pf growth 96h 7.38µM, Pf growth 48h inconclusive (no result: NS1 function inh)
COC(=O)N1CCCCC1c1cc(C(=O)NCc2ccccc2)no1 (centres undefined)	none (no result: Pf growth 96h, NS1 function inh, Pf growth 48h, Sm TGR inh)
CCOC(=O)N1CCN(C(=O)c2ccc(CS(=O)Cc3ccccc3Cl)o2)CC1 (centres undefined)	Pf growth 96h inconclusive, Sm TGR inh inconclusive
N#Cc1nc(COc2ccc(Cl)cc2)oc1NCc1ccc2c(c1)OCO2	Pf growth 96h 10.4µM (no result: Pf growth 48h)
